Assay outcomes as filed in PubChem BioAssay.
AHR act = activators of human aryl hydrocarbon receptor; AHR-responsive luciferase reporter cells, luminescence; 2.5% of 320,000 active; activation, % at 5 µM; P35869; in the data active means activation above about 47%;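 further: 0% = vehicle wells and 100% = reference agonist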
Target sequence (P35869 whole entry, looked up): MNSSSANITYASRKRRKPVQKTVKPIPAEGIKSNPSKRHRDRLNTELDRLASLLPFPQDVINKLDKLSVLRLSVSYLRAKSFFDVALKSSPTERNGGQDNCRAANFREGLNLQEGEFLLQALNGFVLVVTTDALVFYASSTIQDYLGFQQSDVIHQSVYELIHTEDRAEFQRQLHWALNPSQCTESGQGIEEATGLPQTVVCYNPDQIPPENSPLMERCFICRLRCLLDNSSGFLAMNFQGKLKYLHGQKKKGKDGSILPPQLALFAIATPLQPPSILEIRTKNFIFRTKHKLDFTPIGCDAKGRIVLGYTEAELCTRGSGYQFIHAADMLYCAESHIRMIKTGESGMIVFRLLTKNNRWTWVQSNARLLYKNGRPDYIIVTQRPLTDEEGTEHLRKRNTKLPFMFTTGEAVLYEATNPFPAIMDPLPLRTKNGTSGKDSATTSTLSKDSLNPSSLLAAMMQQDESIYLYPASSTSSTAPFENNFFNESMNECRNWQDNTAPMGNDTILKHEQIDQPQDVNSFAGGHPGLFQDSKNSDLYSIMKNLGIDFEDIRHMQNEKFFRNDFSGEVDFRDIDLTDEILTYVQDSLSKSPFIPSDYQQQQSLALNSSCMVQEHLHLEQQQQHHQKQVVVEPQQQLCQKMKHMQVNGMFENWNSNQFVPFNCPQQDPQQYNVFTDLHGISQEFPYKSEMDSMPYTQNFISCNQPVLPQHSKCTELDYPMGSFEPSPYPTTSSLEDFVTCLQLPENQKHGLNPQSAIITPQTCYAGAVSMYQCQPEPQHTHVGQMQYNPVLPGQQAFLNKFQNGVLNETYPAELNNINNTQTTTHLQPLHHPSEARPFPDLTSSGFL
SENP6 block = blocks the human protease SENP6 | Q9GZR1 | Recombinant SENP6 catalytic domain, aminoluciferin luminescence | inhibition, % at 10 µM | 1.8% of 330,000 active | AID 2599;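 active means inhibition above about 50% at the single tested dose, limit read from the data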;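 further: plate controls were DMSO wells with enzyme for no effect and DMSO wells lacking enzyme for full effect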
SENP8 block-1 = inhibitors of human SENP8 protease. 0.64% of 360,000 active. inhibition, % at 20 µM. recombinant SENP8, Nedd8 substrate fluorescence. Q96LD8. AID 602440; in the data active means inhibition mostly above about 40%, no sharp cut-off; inactive means mostly below about 27%
SENP8 block-2 = blocks the human protease SENP8; 1.2% of 330,000 active; purified SENP8, Z-RLRGG-aminoluciferin cleavage, luminescence; inhibition, % at 10 µM; in the data active means inhibition above about 50%
SENP7 block = blocks the human protease SENP7; Q9BQF6; recombinant SENP7, Z-RLRGG-aminoluciferin luminescence, 40 min; inhibition, % at 5 µM; 1.5% of 330,000 active;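 active means inhibition above about 50% at the single test dose, limit read from the data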;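 further: plate controls were DMSO with enzyme for no effect and no enzyme buffer wells for full effect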
EBI2 block = EBI2 (human) antagonism. P32249. EBI2 beta-arrestin recruitment, luminescence, 7a,25-OHC stimulated. inhibition, % at 5 µM. 0.81% of 360,000 active; in the data active means inhibition above about 38%;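 further: enzyme fragment complementation signal reports receptor beta-arrestin coupling in cells; 0% = agonist plus DMSO wells and 100% = wells without agonist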
An asterisk follows results filed as active. An excerpt weighted towards active compounds, which were near 5% of everything screened.

Cc1nc2c(-c3ccc(F)cc3)cnn2c2c1CCC2 was read as AHR act 71.3*, SENP6 block -26.5, SENP8 block-1 -194.4, SENP8 block-2 -10.6, SENP7 block 17.2 and EBI2 block 12.3.
For O=C(Oc1ccccc1)N1CCN(C(=O)c2ccco2)CC1 the results were SENP6 block -2.5, SENP8 block-1 16.4, SENP8 block-2 -8.0, SENP7 block -4.5 and EBI2 block -12.1.
Screening Cc1csc(NC(=O)c2ccc(C)o2)n1 returned AHR act 17.4, SENP6 block 15.0, SENP8 block-1 -5.2, SENP8 block-2 -12.6, SENP7 block 24.2 and EBI2 block -4.9.
`O=C(Cc1ccccc1)Nn1c(O)c(/C=C2\C=Nc3ccccc32)sc1=S` gave AHR act 76.2*, SENP8 block-1 37.2 and EBI2 block -23.0.
O=C(c1ccc(Br)o1)N1CCN(c2ccc3nnc(-c4ccc(F)cc4)n3n2)CC1 was read as AHR act 47.2*, SENP6 block -15.5, SENP8 block-1 -68.0, SENP8 block-2 -2.9, SENP7 block -3.0 and EBI2 block 13.9.
O=C(NC1CCCCC1)C1c2ccccc2OCC(=O)N1Cc1ccccc1 (stereo unspecified) was read as SENP8 block-1 4.4 and EBI2 block -5.1.
Screening Cc1ccc(NC(=O)c2cnc3ccccc3n2)cc1C returned AHR act 24.4, SENP6 block 29.8, SENP8 block-1 24.9, SENP8 block-2 17.5, SENP7 block 37.6 and EBI2 block 7.5.
`O=C(CCS(=O)(=O)c1ccccc1)Nc1ccc(-c2nc3ccccc3s2)cc1` gave AHR act 7.2, SENP6 block 1.4, SENP8 block-1 -387.7, SENP8 block-2 -1.6, SENP7 block 5.1 and EBI2 block 6.0.
Screening COC(=O)c1c(-c2ccccc2)nn(-c2ccccc2)c1C(=O)OC returned AHR act -0.5, SENP6 block -6.5, SENP8 block-1 11.4, SENP8 block-2 -6.1, SENP7 block -6.2 and EBI2 block -3.6.
CNC(=S)N/N=C(\C)c1ccc2c(c1)OCCO2 was read as AHR act 48.4*, SENP6 block -12.7, SENP8 block-1 7.9, SENP8 block-2 -4.7, SENP7 block -6.7 and EBI2 block -5.8.
For COc1ccccc1NC(=O)c1cc(C)nc2ccccc12 the results were AHR act 74.1*, SENP6 block -15.1, SENP8 block-1 6.3, SENP8 block-2 -6.9, SENP7 block -2.5 and EBI2 block -0.3.
Cn1c(/C(C#N)=C(\O)c2ccc(Br)s2)nc2ccccc21 was read as AHR act 51.5*, SENP6 block -11.0, SENP8 block-1 -26.1, SENP8 block-2 -1.5, SENP7 block -0.6 and EBI2 block -6.0.
Screening CCOc1ccc2nc(NC3=NC(C)(C)C=C(C)N3)nc(C)c2c1 returned AHR act 40.8, SENP6 block -16.6, SENP8 block-1 -126.9, SENP8 block-2 -8.5, SENP7 block 2.4 and EBI2 block 4.0.
For CCCCC(=O)Nc1nc2c(OC)ccc(OC)c2s1 the results were AHR act 64.3*, SENP6 block 16.9, SENP8 block-1 -13.5, SENP8 block-2 1.6, SENP7 block 1.3 and EBI2 block -9.1.
For S=C(NCCCN1CCOCC1)Nc1cccc(-c2nnc3n2CCCCC3)c1 the results were AHR act 1.1, SENP6 block -10.3, SENP8 block-1 8.1, SENP8 block-2 1.5, SENP7 block 14.1 and EBI2 block -3.5.
Screening COc1ccc(/C=N/Nc2nc3ccccc3[nH]2)c(OC)c1OC returned AHR act 51.0*, SENP6 block 48.5, SENP8 block-1 -303.0, SENP8 block-2 37.9, SENP7 block 0.1 and EBI2 block 2.6.
For Cc1cc(C)cc(N(CCC#N)C(=O)CSc2nc3ccccc3c(=O)[nH]2)c1 the results were AHR act 0.8, SENP6 block -1.5, SENP8 block-1 3.0, SENP8 block-2 2.6, SENP7 block 11.1 and EBI2 block -3.4.
Screening CC1CCN(C(C(=O)Nc2ccc3c(c2)OCO3)c2ccccc2)CC1 (stereo unspecified) returned AHR act 47.9*, SENP6 block -19.3, SENP8 block-1 11.7, SENP8 block-2 4.7, SENP7 block -0.9 and EBI2 block 7.6.
For O=C(Nc1ccc(Cl)cc1Cl)c1ccc(-c2ccccc2)cc1 the results were AHR act -1.6, SENP6 block -23.2, SENP8 block-1 19.0, SENP8 block-2 -3.3, SENP7 block -0.7 and EBI2 block -10.4.
`C[C@H](O)[C@@H]1C(=O)N2CCc3ccc(N4CCOCC4)cc3[C@@H]2C[C@@H]1N(C)C(=O)Nc1ccccc1` gave SENP8 block-1 -12.5 and EBI2 block -4.5.
`Cc1nnc(NC(=O)c2csc3c2CCCC3)s1` gave AHR act 55.2*, SENP6 block 19.3, SENP8 block-2 -10.4 and SENP7 block 4.5.
NC(=O)c1c(NC(=O)c2ccccc2Cl)sc2c1CCC2 was read as AHR act 35.5, SENP6 block 33.2, SENP8 block-1 -46.7, SENP8 block-2 4.9, SENP7 block 0.6 and EBI2 block -5.3.
COc1ccc(C2(c3ccc(OC)cc3)NC(=O)NC2=O)cc1 was read as AHR act -0.3, SENP6 block -15.9, SENP8 block-1 5.0, SENP8 block-2 3.5, SENP7 block -0.2 and EBI2 block -3.2.
For Cc1ccccc1-c1ccc(Nc2ccc(N3CCOCC3)cc2)nn1 the results were AHR act 6.3, SENP6 block -14.2, SENP8 block-1 25.0, SENP8 block-2 -11.4, SENP7 block 0.3 and EBI2 block 71.2*.
CCNc1nc(Cl)nc(-c2cn(-c3ccccc3)c3ccccc23)n1 was read as AHR act 62.1*, SENP6 block -27.0, SENP8 block-1 -292.8, SENP8 block-2 -4.8, SENP7 block -4.8 and EBI2 block -18.6.
Cc1cccc(Nc2nc3c(s2)CCCC3)c1 was read as AHR act 10.4, SENP8 block-1 6.1 and EBI2 block 11.0.
O=C(Nc1ccn(Cc2ccc(Cl)cc2)n1)c1ccccc1 was read as AHR act 7.2, SENP6 block 21.2, SENP8 block-1 11.6, SENP8 block-2 -20.1, SENP7 block -2.3 and EBI2 block -1.7.
For NC(=O)c1ccccc1N/C=C/C(=O)c1ccc(F)cc1 the results were SENP6 block 97.0*, SENP8 block-1 -490.4, SENP8 block-2 80.9*, SENP7 block 91.1* and EBI2 block 2.7.
c1coc(-c2nnc(SCc3nc4ccccc4[nH]3)o2)c1 was read as AHR act 49.2*, SENP6 block 10.6, SENP8 block-1 -136.8, SENP8 block-2 -0.1, SENP7 block 8.0 and EBI2 block -8.9.
Screening O=C(Nc1ccc2c(c1)OCCO2)c1oc2ccccc2c1NC(=O)C1CC1 returned AHR act 16.0, SENP6 block 9.6, SENP8 block-1 -73.8, SENP8 block-2 -10.0, SENP7 block -1.2 and EBI2 block 0.5.
`Cc1ccc(-c2cc(C(=O)NCc3ccco3)no2)cc1` gave AHR act 0.9, SENP6 block -8.0, SENP8 block-1 12.2, SENP8 block-2 -11.2, SENP7 block 32.2 and EBI2 block 14.7.
For O=C(NCCc1c[nH]c2ccccc12)C(=O)NCC(c1ccco1)N1CCN(c2ccccc2F)CC1 (stereo unspecified) the results were AHR act 2.9, SENP6 block -7.4, SENP8 block-1 19.7, SENP8 block-2 -7.6, SENP7 block 0.5 and EBI2 block 58.0*.
